{"source": "the supplement of paper PMC10681739", "data": [{"molecular_target": "RUNX1 (UniProt Q01196)", "sequence (Q01196 whole entry)": "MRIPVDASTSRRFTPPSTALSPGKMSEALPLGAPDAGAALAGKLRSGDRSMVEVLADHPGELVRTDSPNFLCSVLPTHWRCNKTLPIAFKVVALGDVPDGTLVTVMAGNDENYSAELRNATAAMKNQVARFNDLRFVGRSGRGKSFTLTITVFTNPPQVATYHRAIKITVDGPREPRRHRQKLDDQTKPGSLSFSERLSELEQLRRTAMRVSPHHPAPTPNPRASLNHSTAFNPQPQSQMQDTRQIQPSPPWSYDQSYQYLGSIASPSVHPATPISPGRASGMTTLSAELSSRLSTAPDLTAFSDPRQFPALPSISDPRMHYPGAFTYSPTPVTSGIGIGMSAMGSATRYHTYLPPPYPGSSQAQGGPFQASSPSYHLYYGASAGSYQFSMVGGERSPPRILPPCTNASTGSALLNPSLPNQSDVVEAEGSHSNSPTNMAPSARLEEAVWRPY", "assay": "RUNX1 binding intensity (PBM fluorescence) in presence of ETS1, normalised to RUNX1-only experiment (arbitrary fluorescence units); higher = stronger binding", "details": "RUNX1 concentration 2 nM; ETS1 concentration 25 nM", "procedure": "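Cooperative gcPBM on 36-bp genomic probes with neighbouring ETS1 and RUNX1 sites. Recombinant human RUNX1 (2 nM) was incubated alone or with ETS1 (25 nM) and detected with anti-RUNX1 antibody plus Alexa488 secondary. Values are medians over 4 replicate spots; the RUNX1+ETS1 data were normalised to the RUNX1-only data. The probes sit in constant array flanks that are not printed.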", "values": [{"sequence": "GCGCGGCCAGAGAAAGGATGTGGTATAGCAGAAAGT", "RUNX1 binding intensity": 1040}, {"sequence": "GGACTTCCTGAAGCCAGATCGGTTTACCACAGTCAG", "RUNX1 binding intensity": 1860}, {"sequence": "TCTGGAGAAGCAGGATGTGGTTTGCAAGAGGCTTGC", "RUNX1 binding intensity": 4750}, {"sequence": "TATTCATGACATCCTGTCGGGCTTGTGGGCTGCGTA", "RUNX1 binding intensity": 1430}, {"sequence": "GCCCCCATGCTTCCTGTTGTGGGAGATGAAGTGTGG", "RUNX1 binding intensity": 1650}, {"sequence": "GAAGTCACATCCTGTCTGTTGCGGCAGGGCACAGAG", "RUNX1 binding intensity": 1750}, {"sequence": "GCGAGCACTTCCGGTGTGTGAGCCTGCGGTTGCTAC", "RUNX1 binding intensity": 3050}, {"sequence": "GAGATACACAGCGACATCCGCCCGCAAGAGCATGGT", "RUNX1 binding intensity": 1280}, {"sequence": "GGGGCAGCTTCCGGCAGGAGAGCCCGCATTCACGGC", "RUNX1 binding intensity": 2360}, {"sequence": "ACACTGGCCGGAAGGGGCGGGACCGCGAGTTAAGAG", "RUNX1 binding intensity": 1320}, {"sequence": "CATTTACAGAAAAGGAAACCGCAAGTTTGAGCAAGT", "RUNX1 binding intensity": 30700}, {"sequence": "CGTCACTTCCCACGCGACTGCCTGCGGGAAACATGG", "RUNX1 binding intensity": 1680}, {"sequence": "GAGCACAGGAAAAGCTGGTGCCAACCACAAGTGCTT", "RUNX1 binding intensity": 971}, {"sequence": "TTAGGCAGAGCTCATTTCCGCCCACATCAAAAGTAA", "RUNX1 binding intensity": 1110}, {"sequence": "TGTCGGGCGGATGTGTACCGGCGGTAATATAGTAAG", "RUNX1 binding intensity": 1220}, {"sequence": "GGATGACATCCGGCACCAACTTAACCACTAATCTCA", "RUNX1 binding intensity": 2410}, {"sequence": "TGGGGCCCGGAAGCGCTGGCGCCTTGCGGCCAGAAG", "RUNX1 binding intensity": 952}, {"sequence": "CAGAGGACAGGATGCCAACCCCAAAACCGCAGCGAC", "RUNX1 binding intensity": 9280}, {"sequence": "TGTTTTCGCTCTTCCTGGCCTTGCGGGCAGCCAGGA", "RUNX1 binding intensity": 1510}, {"sequence": "CCAGAATGCAGGAAGTGCTGTGGTTTGACTTTGTTT", "RUNX1 binding intensity": 1970}, {"sequence": "TGGGCAGGAAGTGGTATCTGATTGTGGTTTTGATTT", "RUNX1 binding intensity": 8180}, {"sequence": "ACCTTCTGTTCCCTTCCTCAGACCGCAGGCGAGATG", "RUNX1 binding intensity": 2230}, {"sequence": "GAAGCCAGGAAATGGTGCGTGTGCGGGGCCGGGCGC", "RUNX1 binding intensity": 935}, {"sequence": "AGCTGCAGTTGGGCAGGAAACCACAATGTCGAAGAC", "RUNX1 binding intensity": 2400}, {"sequence": "ATTTTAGCATTTTCCTGCTCGGAGACCACATGTTTG", "RUNX1 binding intensity": 1220}, {"sequence": "CAATGGATGGCCACATCCTCACCACAAACTGAGTCA", "RUNX1 binding intensity": 1360}, {"sequence": "ACACAAACAGGAAGTGTTTGTGGTCCCTGCCTTTAG", "RUNX1 binding intensity": 1590}, {"sequence": "CATCTCGGAAACGGACAGCAAGATCCCGCATTAACA", "RUNX1 binding intensity": 853}, {"sequence": "GGGTGCTTCCTATAAACAATGACTCATTACCGCACT", "RUNX1 binding intensity": 976}, {"sequence": "GCAAACAGCACATCCGGTGTGGTCGACGGGTCCTCC", "RUNX1 binding intensity": 1830}, {"sequence": "CAGAGAGCGGACTTCCGCGACGCGGGTAAGCCGGGC", "RUNX1 binding intensity": 894}, {"sequence": "TCACATCCTGTAATGGTTTGCGCATACCACAGTTCT", "RUNX1 binding intensity": 1740}, {"sequence": "CGAAAGTGACCGGAAGTAACCGCCGGGCCAAGATGG", "RUNX1 binding intensity": 1530}, {"sequence": "GAAAGCTGCACTATTTCCTGAGGTTAGAGGTTTAAA", "RUNX1 binding intensity": 1040}, {"sequence": "TGCCCTGACTTCCTGGTCCTGTGGTCAAGGATGGGG", "RUNX1 binding intensity": 2000}, {"sequence": "ACCTCATCCTGCTGTTCTTGTGTGTGGTTGAGCAGT", "RUNX1 binding intensity": 1340}, {"sequence": "GCCCAGGGCGGCCGGAAGTTTGCGGGGCGGGGCGGA", "RUNX1 binding intensity": 1480}, {"sequence": "GAGTTCTCCGCTTCCTTGCGGCCGGCGGGATTAGCC", "RUNX1 binding intensity": 1030}, {"sequence": "TGCAATTGGCAGACAGGAAACCGCGGCGTTTTCTGG", "RUNX1 binding intensity": 1440}, {"sequence": "CCACGGCTGGCTTCCTGTGTGGTTGGCACGCCTTAC", "RUNX1 binding intensity": 1620}]}]}
